# IL-1B inflam inh: inhibitors of inflammasome signaling (IL-1 beta secretion) | AID 743279 | THP-1 LPS/ATP IL-1B secretion, AlphaLISA, 16 h; active compounds read low | activity change, % at 57.5 µM | 360,000 compounds, 4.7% hits; in the data active means activity change below about -50%; inconclusive means mostly about -30% to -49%
#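 Secreted IL-1B measured by AlphaLISA bead assay after 16 h compound exposure of THP-1 cells; compounds (final up to 57.5 uM) added 1 h before LPS (250 ng/mL) and ATP (1.25 mM) stimulation; lower signal means less secretion.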
# TDP1 cell CPT: growth inhibition of DT40 Tdp1-/-;hTDP1 cells with camptothecin (screen for TDP1 inhibitors). chicken DT40 Tdp1-/-;hTDP1 cells + 20 nM CPT, ATP luminescence, 48 h. Potency, µM (series often up to 46.2 µM), actives largely listed as inhibitors. 420,000 compounds, 12% hits; further: nearly all actives have a fitted effect of over 55% in size
#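 Chicken DT40 Tdp1-/- cells stably complemented with human TDP1 were seeded at 400 cells/well in medium containing 20 nM camptothecin, exposed to pin-transferred compounds, and grown at 37 °C for at least 48 hr. Viability was read as ATP luminescence.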
# TDP1 block: inhibitors of human tyrosyl-DNA phosphodiesterase TDP1; recombinant TDP1, AlphaScreen DNA substrate cleavage; Potency, µM (highest dose often 130 µM), usual class: inhibitors; 350,000 compounds, 0.28% hits; AID 485290; further: nearly all actives have a fitted effect of over 40% in size
# Target sequence (Q9NUW8 whole entry, looked up): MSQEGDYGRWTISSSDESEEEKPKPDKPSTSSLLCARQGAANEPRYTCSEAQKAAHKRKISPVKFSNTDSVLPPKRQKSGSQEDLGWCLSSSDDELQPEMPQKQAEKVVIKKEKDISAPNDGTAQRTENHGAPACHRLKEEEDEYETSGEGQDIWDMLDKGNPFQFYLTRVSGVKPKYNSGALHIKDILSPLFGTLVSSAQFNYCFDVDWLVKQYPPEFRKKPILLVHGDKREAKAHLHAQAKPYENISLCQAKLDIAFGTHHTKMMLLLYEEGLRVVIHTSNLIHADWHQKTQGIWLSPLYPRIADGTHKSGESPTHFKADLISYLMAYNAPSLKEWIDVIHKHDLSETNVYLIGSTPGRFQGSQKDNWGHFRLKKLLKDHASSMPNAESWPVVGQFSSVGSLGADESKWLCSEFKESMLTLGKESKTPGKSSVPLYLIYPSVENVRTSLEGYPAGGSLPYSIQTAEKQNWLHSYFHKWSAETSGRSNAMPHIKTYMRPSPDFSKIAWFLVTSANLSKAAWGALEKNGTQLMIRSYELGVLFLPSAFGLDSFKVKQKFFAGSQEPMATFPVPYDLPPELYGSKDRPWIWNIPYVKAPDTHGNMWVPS
#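 Recombinant E. coli-expressed Tdp1 (1 nM) preincubated with compound 15 min at RT, then 5'-biotin/3'-phosphotyrosine-FITC DNA substrate (15 nM) added for 5 min. AlphaScreen beads (10 ug/ml) added, 10 min RT; tyrosine-FITC cleavage read as signal loss.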
# TGFb inhibitor: inhibitors of TGF-b signaling; HepG2 CAGA-GFP TGF-b/SMAD3 reporter, GFP fluorescence, 18 h; TGF-beta stimulated, 500 pg/mL final; Potency, µM (doses to about 46.1 µM), usual class: inhibitors; 410,000 compounds, 1.2% hits; AID 588855; further: nearly all actives have a fitted effect of over 65% in size
#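 Smad-responsive CAGA-GFP expression was quantified in HEPG2 cells exposed to compounds and 500 pg/mL final TGF-beta for 18 h at 37 degrees C; unstimulated wells defined full inhibition.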
# TDP1 cell noCPT: qHTS for Inhibitors of human tyrosyl-DNA phosphodiesterase 1 (TDP1): qHTS in cells in absence of CPT. DT40 Tdp1-/- hTDP1 cells, no CPT, ATP luminescence, 48 h. Potency, µM (doses to about 46.2 µM), most hits filed as inhibitors. 420,000 compounds, 15% hits; further: nearly all actives have a fitted effect of over 55% in size
#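 Stably hTDP1-transfected Tdp1-null chicken DT40 cells were treated with library compounds minus camptothecin and grown for at least 48 hr at 37 °C, after which cellular ATP was quantified by luminescence.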
# HepG2 tox: HepG2 cytotoxicity, counter-screen for TGF-b inhibitors | AID 588856 | Potency, µM (series often up to 46.1 µM), most hits filed as cytotoxic | HepG2 CAGA-GFP viability, ATP luminescence, 18 h | 410,000 compounds, 0.76% hits
#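 HepG2 CAGA-GFP cells (1000/well, DMEM with 1% FBS) received compound, then TGF-beta at 500 pg/mL final, and were incubated 18 hours at 37 degrees C. Viability was read by CellTiter-Glo luminescence. Media-only wells were set as complete cell-killing and DMSO as no toxicity.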
# Numbers stand for hits; 0 = inactive; ? = inconclusive; - = no result given; ! = not active in a repeat; [ ] = remark or other dose. Compounds with a hit are over-represented: about 19% of the library has one in this group of screens. Unless noted, the call rests on the fitted dose curve; in most records, active means well fitted curve in the direction sought with a large enough effect; inconclusive means small, poorly fitted or top-dose-only effect, or another doubt; inactive means no such curve, though single readings can be large; an effect the other way counts as inactive or inconclusive.
SMILES,IL-1B inflam inh,TDP1 cell CPT,TDP1 block,TGFb inhibitor,TDP1 cell noCPT,HepG2 tox
CCCOc1ccc2c3c(c(=O)oc2c1OCCC)CCCC3,0,?,0,0,?,0
COc1ccc(C)cc1NC(=O)NC1CCCc2ccccc21 (configuration not stated),0,0,0,0,0,0
CCN1CCN(C(=O)c2cnn(-c3cccc(Cl)c3)c2C2CCN(C(=O)OC(C)(C)C)CC2)CC1,-,0,0,0,?,0
O=C1ON=C(c2ccccc2)/C1=C/c1ccc(-c2ccccc2[N+](=O)[O-])o1,-110,12µM,0,20µM,15µM,0
CCOC(=O)c1c(NC(=O)c2nn(CC)cc2Br)c(C#N)cn1-c1ccccc1,?,?,0,?,21µM,0
CCC(Sc1nc2ccccc2c2nc(CCc3c(C)n[nH]c3C)nn12)C(=O)Nc1ccccc1F (configuration not stated),-,0,0,0,0,0
CCN(C(=O)c1cc(S(=O)(=O)N2CCCCC2)c[nH]1)c1ccc(OC)cc1,0,9.2µM,0,0,23µM,0
COc1ccc(Cl)cc1NC(=O)CSC1=NN2CCCC(=O)N=C2S1,0,?,0[0.0935 µM],0,11.6µM,0
Cc1oc(-c2cccc(Cl)c2)nc1CN1CCC(C(=O)NCc2ccc(F)cc2)CC1,-,?,0,0,15µM,0
Cn1c(=O)cc(OCCCC(=O)NCc2ccc(F)cc2Cl)c2ccccc21,0,0,0,0,?,0
COc1ccc(N(C)S(=O)(=O)c2cccc(C(=O)OCC(=O)NCc3ccccc3OC)c2)cc1,0,0,0,0,?,0
C1CCC(C(CC2CCCCN2)C2CCCCC2)CC1 (configuration not stated),-86.1,10.3µM,0,?,11.6µM,14.1µM!
COc1ccc(OC)c(CNc2ncc(-c3cccc([N+](=O)[O-])c3)n2C)c1,?,16µM,-,0,?,0
Cc1nnc(SCC(=O)Nc2cccc(S(=O)(=O)N3CCCCC3)c2)s1,0,0,0,0,?,0
CC(=O)N1CCCc2cc(S(=O)(=O)N3CCC(C(=O)NCc4ccccc4Cl)CC3)ccc21,-,?,0,0,23µM,0
Cn1c(/C(C#N)=C/c2ccc(C(F)(F)F)cc2)nc2ccccc21,-,21µM,0[12.3 µM],-,13µM,0
CCOC(=O)[C@]12CCCC=C1N(Cc1ccco1)C(=O)[C@H](CC(=O)NCc1cccc(C(F)(F)F)c1)C2,0,?,-,-,18µM,-
Cc1ccc(OCCSc2nc3ccccc3n2CCC(=O)O)cc1,0,0,0,0,0,0
COc1ccc(NC(=O)CN(C)C(=O)c2cn(-c3ccccc3)nc2-c2ccc(OC)cc2)cc1,0,?,0,0,?,0
COc1cccc2c(=O)cc(C)n(CC(=O)Nc3cccc(C)c3)c12,0,?,0,0,18µM,0
CC(C)Cn1c(=O)c2sccc2n2c(CCCC(=O)Nc3ccc(Cl)cc3)nnc12,-,?,0,0,18µM,0
COc1ccc(C2/C=C\CN(CC3CCCCC3)C(Cc3ccccc3)C(=O)N2Cc2ccc(F)cc2)cc1 (configuration not stated),-,-,0,0,-,0
O.O.[Mn].[Mn].[Mn].[OH-].[OH-],-,-,0,-,-,-
COc1ccc(Cl)cc1-c1cc(C(=O)NCc2ccccc2)[nH]n1,0,16µM,-,0,21µM,0
CCCCNC(=S)N/N=C/c1ccccc1F,0,?,0,?,15µM,0
SMILES,IL-1B inflam inh,TDP1 cell CPT,TDP1 block,TGFb inhibitor,TDP1 cell noCPT,HepG2 tox
O=C(CSc1ccc(-c2ccc(F)cc2)nn1)N1CCCc2ccccc21,0,16µM,0,0,?,0
O=C(O)c1cccc(-n2cnc3cccnc32)c1,-,0,0,-,0,0
COc1cc(CN2CCN(Cc3c[nH]c4ccccc34)CC2CCO)cc(OC)c1 (configuration not stated),0,13µM,0,0,?,0
O=C(C[n+]1cccc(Br)c1)c1ccc(Br)cc1,-,0,-,?,0,0
CC1CCCN(C(=O)c2ccc(CSc3nc4ccncc4n3Cc3ccccc3)cc2)C1 (configuration not stated),-,16µM,0,?,23µM,0
COc1ccc(OCc2cc(C(=O)NCC3CCOCC3)no2)c(Cl)c1,0,?,0,0,0,0
Cc1ccc(Nc2c(-c3ccsc3)nc3c(C)cccn23)cc1,-,?,0,?,?,0
O=C(CN1C(=O)c2cccc3cccc1c23)N1CCc2ccccc2C1,0,21µM,0,0,12µM,0
Cc1cc(C)cc(N2C(=O)N(Cc3cc(=O)n4ccccc4n3)c3ccccc3S2(=O)=O)c1,-,?,0,0,?,0
CCCOc1ccc(CNC(=O)c2cc3ccccn3n2)cc1,-,?,0,?,?,0
CN1C(C(=O)Nc2ccc(OC(F)(F)F)cc2)=CC(c2ccc3c(c2)OCO3)=NS1(=O)=O,0,?,0,0,?,0
O=C(NCCN1C(=O)S/C(=C\c2cccnc2)C1=O)C1=NN(c2ccccc2)C(=O)CC1,0,?,0,0,23µM,0
Cc1cc(C)cc(NS(=O)(=O)c2ccc3[nH]cc(C(=O)N(C)Cc4ccccc4)c(=O)c3c2)c1,-,0,0,?,?,0
Cc1ccc(NC(=O)c2c(C)nc3sc(C(=O)Nc4ccc(F)cc4)c(N)c3c2-c2ccc(Cl)cc2)c(C)c1,-,0,0,0,0,0
O=C(NCc1ccccc1)C1CCN(S(=O)(=O)c2ccc3c(c2)CCCN3C(=O)C2CCC2)CC1,-,16µM,0,?,?,0
Cc1cc(/C=N/NC(=O)c2ccc(O)cc2)c(C)n1CC(C)C,-53,?,0,0,0,0
COc1cccc(C2(CC(=O)N3CCCOc4c(cccc4OC)C3)CC(=O)N(C)C2=O)c1 (configuration not stated),-,0,-,-,0,-
O=C(c1ccco1)N1CCN(c2ccc([N+](=O)[O-])cc2Cl)CC1,0,?,-,0,?,0
Cc1cc(NC(=S)N(CCN2CCOCC2)Cc2ccccc2F)ccc1Cl,-58,?,0,?,18µM,0
CCOc1cc(CNCCSc2nnnn2-c2ccccc2)ccc1OC,-,12µM,0,0,10µM,0
CCOC(=O)c1c(NC(=O)C2CC(Cl)=CCC2C(=O)O)sc2c1CCCCC2 (configuration not stated),0,0,22µM,?,0,0

# Source: PubChem BioAssay (National Center for Advancing Translational Sciences (NCATS))
